Eight sequences from publication PMC7862700, “An all-to-all approach to the identification of sequence-specific readers for epigenetic DNA modifications on cytosine” can be followed below.

Common to all, as to experiment: DAPPL (digital affinity profiling via proximity ligation, sequencing); 10 mM Tris-HCl pH 7.5, 50 mM NaCl, 1 mM DTT, 4% glycerol, room temperature, 30 min; GST-TFs on glutathione beads, 16-mer random dsDNA library, 0.1% formaldehyde crosslink after washing; high values mean tight binding
Holding throughout (details): protein: recombinant; tags: N-terminal GST; dsDNA, one strand shown

One experiment has as its target T1, ERF (Homo sapiens, UniProt P50548 1-548).
T1 sequence: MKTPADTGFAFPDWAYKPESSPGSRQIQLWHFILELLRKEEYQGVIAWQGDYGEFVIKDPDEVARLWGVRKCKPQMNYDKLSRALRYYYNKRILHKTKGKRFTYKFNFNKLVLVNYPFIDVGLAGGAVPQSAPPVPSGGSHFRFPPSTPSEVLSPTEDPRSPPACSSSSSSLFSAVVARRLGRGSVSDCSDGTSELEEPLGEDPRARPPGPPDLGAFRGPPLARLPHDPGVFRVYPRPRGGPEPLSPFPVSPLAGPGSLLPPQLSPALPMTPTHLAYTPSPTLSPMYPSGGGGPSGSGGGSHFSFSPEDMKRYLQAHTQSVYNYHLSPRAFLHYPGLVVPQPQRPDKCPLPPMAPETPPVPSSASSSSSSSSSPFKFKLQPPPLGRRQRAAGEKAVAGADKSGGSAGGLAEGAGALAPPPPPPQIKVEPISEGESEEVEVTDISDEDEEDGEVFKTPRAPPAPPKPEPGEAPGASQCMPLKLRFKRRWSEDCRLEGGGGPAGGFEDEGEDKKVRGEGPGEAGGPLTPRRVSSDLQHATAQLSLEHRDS
The procedure, abridged: (§1)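 Human transcription factors carrying a GST fusion were produced in yeast, bound to glutathione beads, tagged with DNA barcodes and pooled together with a tag-only sample. Each pool was held with 200 nmole of a random double-stranded 16-mer DNA library in Tris/NaCl/DTT/glycerol buffer for 30 min at room temperature, then washed, crosslinked in 0.1% formaldehyde, proximity-ligated with BsaI/T4 ligase (1 h, 37 °C), PCR-amplified and sequenced on an Illumina NextSeq500. Binding signal is the read frequency of each hexamer for a given factor divided by its frequency in the tag-only sample.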

Another experiment deals with T2, ETV3L (Homo sapiens, UniProt Q6ZN32 1-361).
T2 sequence: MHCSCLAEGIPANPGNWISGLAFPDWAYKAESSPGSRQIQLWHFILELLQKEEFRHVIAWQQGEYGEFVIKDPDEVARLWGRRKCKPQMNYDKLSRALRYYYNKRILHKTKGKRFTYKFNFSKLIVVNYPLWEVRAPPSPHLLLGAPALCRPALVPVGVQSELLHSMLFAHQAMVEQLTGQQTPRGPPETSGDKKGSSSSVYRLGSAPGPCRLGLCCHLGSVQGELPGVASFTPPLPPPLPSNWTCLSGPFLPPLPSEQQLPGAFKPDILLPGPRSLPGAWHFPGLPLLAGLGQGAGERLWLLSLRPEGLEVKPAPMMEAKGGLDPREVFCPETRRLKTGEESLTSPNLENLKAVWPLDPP
The method in brief: as §1

For the next experiment, the target named is T3, ETS2 (Homo sapiens, UniProt P15036 1-469).
T3 sequence: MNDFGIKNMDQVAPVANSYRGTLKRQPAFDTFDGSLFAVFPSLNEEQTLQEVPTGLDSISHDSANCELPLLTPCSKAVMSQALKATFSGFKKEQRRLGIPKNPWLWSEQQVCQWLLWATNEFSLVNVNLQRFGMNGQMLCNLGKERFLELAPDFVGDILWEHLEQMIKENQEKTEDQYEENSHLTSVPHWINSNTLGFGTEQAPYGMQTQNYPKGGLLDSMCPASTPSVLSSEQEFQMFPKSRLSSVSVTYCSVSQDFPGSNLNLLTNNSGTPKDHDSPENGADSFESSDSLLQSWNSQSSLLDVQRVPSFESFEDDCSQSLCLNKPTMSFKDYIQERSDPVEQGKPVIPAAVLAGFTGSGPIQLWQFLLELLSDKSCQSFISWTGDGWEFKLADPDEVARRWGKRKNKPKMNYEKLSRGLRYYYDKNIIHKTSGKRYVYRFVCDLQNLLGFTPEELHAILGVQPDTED
The method in brief:
as §1

In the next experiment the target is T4, SPDEF (Homo sapiens, UniProt O95238 1-335).
T4 sequence: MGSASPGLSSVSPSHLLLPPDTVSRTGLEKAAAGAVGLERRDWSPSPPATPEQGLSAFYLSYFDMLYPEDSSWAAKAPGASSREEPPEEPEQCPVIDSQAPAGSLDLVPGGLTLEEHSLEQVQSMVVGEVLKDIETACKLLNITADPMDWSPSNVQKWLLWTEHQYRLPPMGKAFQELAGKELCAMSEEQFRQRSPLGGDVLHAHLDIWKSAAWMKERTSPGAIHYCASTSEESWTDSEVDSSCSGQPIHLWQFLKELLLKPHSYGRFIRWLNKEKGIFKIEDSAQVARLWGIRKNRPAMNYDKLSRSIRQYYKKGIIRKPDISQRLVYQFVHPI
The procedure, abridged: as §1

The target in the next experiment is T5, ETV7 (Homo sapiens, UniProt Q9Y603 1-341).
T5 sequence: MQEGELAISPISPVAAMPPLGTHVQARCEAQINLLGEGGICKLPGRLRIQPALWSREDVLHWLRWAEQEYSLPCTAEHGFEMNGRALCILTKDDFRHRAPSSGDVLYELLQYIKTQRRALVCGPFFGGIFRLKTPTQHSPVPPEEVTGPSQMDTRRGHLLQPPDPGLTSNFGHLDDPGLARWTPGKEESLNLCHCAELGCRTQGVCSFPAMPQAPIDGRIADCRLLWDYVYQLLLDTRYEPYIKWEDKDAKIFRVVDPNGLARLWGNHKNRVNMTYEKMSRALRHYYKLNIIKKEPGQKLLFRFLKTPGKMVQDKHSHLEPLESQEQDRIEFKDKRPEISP
The method in brief: as §1

For another experiment, the target named is T6, ELF5 (Homo sapiens, UniProt Q9UKW6-2 1-255).
T6 sequence: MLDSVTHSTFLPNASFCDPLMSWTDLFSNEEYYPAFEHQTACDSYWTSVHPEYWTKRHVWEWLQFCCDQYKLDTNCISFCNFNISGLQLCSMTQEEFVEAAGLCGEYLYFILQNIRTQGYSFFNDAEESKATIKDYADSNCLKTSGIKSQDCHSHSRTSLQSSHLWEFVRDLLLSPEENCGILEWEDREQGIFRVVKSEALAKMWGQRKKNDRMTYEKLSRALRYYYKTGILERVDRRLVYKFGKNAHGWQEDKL
The procedure, abridged:
as §1

The target of another experiment is T7, ETV3 (Homo sapiens, UniProt P41162-2 1-143).
T7 sequence: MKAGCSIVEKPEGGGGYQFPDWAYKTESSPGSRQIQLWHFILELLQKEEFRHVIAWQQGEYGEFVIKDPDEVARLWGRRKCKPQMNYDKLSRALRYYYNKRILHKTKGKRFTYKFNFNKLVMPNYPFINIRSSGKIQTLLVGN
The method in brief:
as §1

The target in the next experiment is ETV6 (Homo sapiens, UniProt P41212 1-452). The procedure, abridged: as §1
Sequence of ETV6 (P41212 whole entry): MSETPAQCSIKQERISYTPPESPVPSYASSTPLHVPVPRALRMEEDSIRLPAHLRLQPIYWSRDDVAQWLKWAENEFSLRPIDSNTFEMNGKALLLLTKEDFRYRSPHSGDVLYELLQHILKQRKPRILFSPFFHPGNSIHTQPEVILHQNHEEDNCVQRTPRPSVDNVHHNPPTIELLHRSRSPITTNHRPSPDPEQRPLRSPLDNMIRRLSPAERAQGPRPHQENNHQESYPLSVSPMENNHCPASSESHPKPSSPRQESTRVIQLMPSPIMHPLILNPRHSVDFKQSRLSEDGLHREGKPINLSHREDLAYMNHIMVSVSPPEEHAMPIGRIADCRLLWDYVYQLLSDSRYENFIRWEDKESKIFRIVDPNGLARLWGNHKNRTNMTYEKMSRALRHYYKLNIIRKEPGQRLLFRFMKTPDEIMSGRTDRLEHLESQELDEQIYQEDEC

As to GGCTCC, the binding signal in the experiment with ERF was 1.28 fold enrichment (6-mer frequency, TF over GST control); with ETV3L it was 1.27 fold enrichment (6-mer frequency, TF over GST control); with ETS2 it was 1.21 fold enrichment (6-mer frequency, TF over GST control); in the experiment with SPDEF, 1.48 fold enrichment (6-mer frequency, TF over GST control); with ETV7, 1.25 fold enrichment (6-mer frequency, TF over GST control); with ELF5, 1.33 fold enrichment (6-mer frequency, TF over GST control). Besides, the binding signal with ETV3 was 1.3 fold enrichment (6-mer frequency, TF over GST control); with ETV6, 1.25 fold enrichment (6-mer frequency, TF over GST control).
On to ACATCC, for which the binding signal in the experiment with ERF was 2.41 fold enrichment (6-mer frequency, TF over GST control); with ETV3L, 2.46 fold enrichment (6-mer frequency, TF over GST control); with ETS2 it was 2.68 fold enrichment (6-mer frequency, TF over GST control); with SPDEF, 5.32 fold enrichment (6-mer frequency, TF over GST control); with ETV7 it was 2.28 fold enrichment (6-mer frequency, TF over GST control); with ELF5, 3.25 fold enrichment (6-mer frequency, TF over GST control). Further, the binding signal in the experiment with ETV3 is 2.88 fold enrichment (6-mer frequency, TF over GST control); with ETV6, 2.49 fold enrichment (6-mer frequency, TF over GST control).
For CATTCT, the binding signal was 1.43 fold enrichment (6-mer frequency, TF over GST control) with ERF; 1.31 fold enrichment (6-mer frequency, TF over GST control) with ETV3L; 1.23 fold enrichment (6-mer frequency, TF over GST control) with ETS2; 1.24 fold enrichment (6-mer frequency, TF over GST control) with SPDEF; 1.35 fold enrichment (6-mer frequency, TF over GST control) in the experiment with ETV7; 1.27 fold enrichment (6-mer frequency, TF over GST control) with ELF5. The binding signal in the experiment with ETV3 is 1.21 fold enrichment (6-mer frequency, TF over GST control); with ETV6 it was 1.34 fold enrichment (6-mer frequency, TF over GST control).
Take AACTAC: the binding signal in the experiment with ERF was 1.54 fold enrichment (6-mer frequency, TF over GST control); with ETV3L, 1.44 fold enrichment (6-mer frequency, TF over GST control); in the experiment with ETS2, 1.42 fold enrichment (6-mer frequency, TF over GST control); in the experiment with SPDEF, 1.48 fold enrichment (6-mer frequency, TF over GST control); with ETV7, 1.39 fold enrichment (6-mer frequency, TF over GST control); with ELF5 it was 1.5 fold enrichment (6-mer frequency, TF over GST control). The binding signal with ETV3 was 1.45 fold enrichment (6-mer frequency, TF over GST control); in the experiment with ETV6, 1.51 fold enrichment (6-mer frequency, TF over GST control).
As to CCTCTA, the binding signal with ERF was 1.34 fold enrichment (6-mer frequency, TF over GST control); in the experiment with ETV3L it was 1.38 fold enrichment (6-mer frequency, TF over GST control); in the experiment with ETS2, 1.46 fold enrichment (6-mer frequency, TF over GST control); in the experiment with SPDEF it was 1.32 fold enrichment (6-mer frequency, TF over GST control); with ETV7, 1.36 fold enrichment (6-mer frequency, TF over GST control); with ELF5, 1.48 fold enrichment (6-mer frequency, TF over GST control). Moreover, the binding signal with ETV3 is 1.33 fold enrichment (6-mer frequency, TF over GST control); in the experiment with ETV6, 1.3 fold enrichment (6-mer frequency, TF over GST control).
Consider AATAGC, for which the binding signal was 1.25 fold enrichment (6-mer frequency, TF over GST control) with ERF; 1.03 fold enrichment (6-mer frequency, TF over GST control) with ETV3L; 1.15 fold enrichment (6-mer frequency, TF over GST control) in the experiment with ETS2; 1.1 fold enrichment (6-mer frequency, TF over GST control) in the experiment with SPDEF; 1.19 fold enrichment (6-mer frequency, TF over GST control) with ETV7; 1.16 fold enrichment (6-mer frequency, TF over GST control) in the experiment with ELF5. The binding signal with ETV3 was 1.23 fold enrichment (6-mer frequency, TF over GST control); in the experiment with ETV6 it was 1.1 fold enrichment (6-mer frequency, TF over GST control).
Consider TAATGC, for which the binding signal in the experiment with ERF is 1.07 fold enrichment (6-mer frequency, TF over GST control); with ETV3L, 1.16 fold enrichment (6-mer frequency, TF over GST control); in the experiment with ETS2, 1.2 fold enrichment (6-mer frequency, TF over GST control); with SPDEF, 1.17 fold enrichment (6-mer frequency, TF over GST control); with ETV7, 1.13 fold enrichment (6-mer frequency, TF over GST control); in the experiment with ELF5, 1.17 fold enrichment (6-mer frequency, TF over GST control). For the same sequence, the binding signal with ETV3 is 1.16 fold enrichment (6-mer frequency, TF over GST control); with ETV6 it was 1.13 fold enrichment (6-mer frequency, TF over GST control).
ACGTTT: the binding signal with ERF was 1.18 fold enrichment (6-mer frequency, TF over GST control); in the experiment with ETV3L it was 1.13 fold enrichment (6-mer frequency, TF over GST control); with ETS2, 1.2 fold enrichment (6-mer frequency, TF over GST control); in the experiment with SPDEF it was 1.21 fold enrichment (6-mer frequency, TF over GST control); with ETV7, 1.33 fold enrichment (6-mer frequency, TF over GST control); in the experiment with ELF5, 1.23 fold enrichment (6-mer frequency, TF over GST control). In addition, the binding signal is 1.1 fold enrichment (6-mer frequency, TF over GST control) with ETV3 and 1.33 fold enrichment (6-mer frequency, TF over GST control) with ETV6.
